Reference: the supplement of paper PMC10849652
The full data set covers some 8,800 targets. This sample favours those with a hit. About 0.5% of all pairs of compound and target were hits.

What was measured:
Assay in all cases: log2 fold change, soluble protein after heating vs DMSO (PISA); higher = thermal stabilisation; K562 lysate, 10 uM; active = over 0.2 and 3.5 SD of the protein, either way, in both replicates (recomputed)
[1] = compound: C1=CC=C(C=C1)[C@H](COC2=CC3=C(C=C2)NC(=O)N3)NC(=O)C4=CC=CN(C4=O)CC5=CC(=C(C=C5)F)F
Method in brief: (§1)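 Values give the log-two fold change in thermal stability against solvent controls, from duplicates. Crude K562 extract at 1 mg/mL protein, made by dounce homogenisation in PBS pH 7.4 with 1 mM MgCl2, was treated with 10 μM compound for 30 min. After 3 min heating across 48°C-58°C, aliquots were pooled, adjusted to 0.5% NP-40 at 4°C and centrifuged at 21,000xg for 90 min. The supernatant was measured by TMTpro 16plex LC-MS/MS with channel sums equalised.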

[2] = compound: CC1=C(SC2=C1C(=N[C@H](C3=NN=C(N32)C)CC(=O)N)C4=CC=C(C=C4)Cl)C
Method in brief: as §1

[3] = compound: CC1=C2C(=CC=C1)N=C(N(C2=O)C3=CC=CC=C3C)CN4C=NC5=C(N=CN=C54)N
Method in brief: as §1

[4] = compound: Cc1sc2c(c1C)C(c1ccc(Cl)cc1)=N[C@@H](CC(=O)OC(C)(C)C)c1nnc(C)n1-2
Method in brief: as §1

[5] = compound: c1ccc([C@@H]2C[C@H]2NC2CCNCC2)cc1
Method in brief: as §1

Measured: log2 fold change

EIF3I (UniProt Q13347)
inactive: [1] -0.038 | [2] 0.022 | [3] 0.01 | [4] 0.019 | [5] 0.033

ECI2 (UniProt O75521)
inactive: [1] 0.019 | [2] -0.005 | [3] 0.014 | [4] -0.009 | [5] -0.045

ELAVL1 isoform 2 (UniProt Q15717)
inactive: [1] -0.038 | [2] 0 | [3] -0.017 | [4] 0.066 | [5] 0.052

ENO1 isoform 2 (UniProt P06733)
inactive: [1] 0.068 | [2] -0.145 | [3] 0.033 | [4] -0.062 | [5] -0.143

ERBIN isoform 8 (UniProt Q96RT1)
Sequence of UniProt Q96RT1 (Q96RT1 whole entry, looked up): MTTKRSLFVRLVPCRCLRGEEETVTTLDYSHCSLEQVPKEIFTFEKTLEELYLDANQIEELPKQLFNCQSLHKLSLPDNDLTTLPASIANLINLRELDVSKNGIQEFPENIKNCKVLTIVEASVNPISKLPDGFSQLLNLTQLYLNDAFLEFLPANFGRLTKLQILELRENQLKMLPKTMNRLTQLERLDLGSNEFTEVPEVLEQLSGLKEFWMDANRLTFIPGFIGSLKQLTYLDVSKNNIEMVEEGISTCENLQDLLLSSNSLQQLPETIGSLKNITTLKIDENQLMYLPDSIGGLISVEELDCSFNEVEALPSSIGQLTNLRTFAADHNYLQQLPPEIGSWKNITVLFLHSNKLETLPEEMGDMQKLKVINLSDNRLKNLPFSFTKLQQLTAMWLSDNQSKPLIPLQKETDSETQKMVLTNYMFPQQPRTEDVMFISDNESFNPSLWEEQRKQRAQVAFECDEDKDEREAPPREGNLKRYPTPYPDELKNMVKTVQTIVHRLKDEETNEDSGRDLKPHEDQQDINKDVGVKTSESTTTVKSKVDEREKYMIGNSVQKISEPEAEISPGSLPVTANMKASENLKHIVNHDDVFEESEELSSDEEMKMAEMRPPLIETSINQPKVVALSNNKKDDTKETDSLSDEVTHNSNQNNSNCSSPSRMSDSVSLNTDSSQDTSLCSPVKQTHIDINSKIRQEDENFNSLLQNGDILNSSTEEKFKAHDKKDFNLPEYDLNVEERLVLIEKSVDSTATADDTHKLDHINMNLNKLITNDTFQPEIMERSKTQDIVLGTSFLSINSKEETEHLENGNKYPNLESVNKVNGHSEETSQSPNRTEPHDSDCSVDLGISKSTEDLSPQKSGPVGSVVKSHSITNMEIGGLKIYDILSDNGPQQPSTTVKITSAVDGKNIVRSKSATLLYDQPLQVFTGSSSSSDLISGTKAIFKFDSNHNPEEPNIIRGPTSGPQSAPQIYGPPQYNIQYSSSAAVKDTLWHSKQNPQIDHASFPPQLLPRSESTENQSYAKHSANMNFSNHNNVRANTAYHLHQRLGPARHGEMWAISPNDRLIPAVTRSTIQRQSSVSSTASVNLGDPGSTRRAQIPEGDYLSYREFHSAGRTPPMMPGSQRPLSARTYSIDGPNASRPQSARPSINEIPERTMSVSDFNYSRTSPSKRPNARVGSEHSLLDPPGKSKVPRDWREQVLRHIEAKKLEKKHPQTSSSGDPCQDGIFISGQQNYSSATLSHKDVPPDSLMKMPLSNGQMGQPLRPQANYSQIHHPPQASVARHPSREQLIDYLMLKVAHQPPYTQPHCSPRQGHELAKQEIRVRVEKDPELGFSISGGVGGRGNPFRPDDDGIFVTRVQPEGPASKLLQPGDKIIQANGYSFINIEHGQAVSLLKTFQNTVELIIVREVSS
inactive: [1] -0.012 | [2] 0.02 | [3] -0.04 | [4] 0.037 | [5] -0.048

EPHX2 (UniProt P34913)
inactive: [1] 0.021 | [2] 0.006 | [3] 0 | [4] 0.119 | [5] -0.012

EIF2B5 (UniProt Q13144)
inactive: [1] -0.03 | [2] 0.007 | [3] 0.019 | [4] 0.023 | [5] 0.017

EAPP (UniProt Q56P03)
inactive: [1] 0.008 | [2] 0.048 | [3] 0.137 | [4] 0.029 | [5] -0.079

FDX2 (UniProt Q6P4F2)
inactive: [1] -0.039 | [2] 0.021 | [3] -0.012 | [4] 0.062 | [5] -0.05

EGLN1 (UniProt Q9GZT9)
inactive: [1] 0.095 | [2] -0.023 | [3] -0.01 | [4] -0.038 | [5] -0.007

EEFSEC (UniProt P57772)
inactive: [1] -0.033 | [2] -0.003 | [3] 0.009 | [4] -0.003 | [5] 0.015

EIF2B3 (UniProt Q9NR50)
inactive: [1] -0.047 | [2] 0.008 | [3] -0.01 | [4] 0.004 | [5] 0.107

EXTL2 (UniProt Q9UBQ6)
Sequence of UniProt Q9UBQ6 (Q9UBQ6 whole entry, looked up): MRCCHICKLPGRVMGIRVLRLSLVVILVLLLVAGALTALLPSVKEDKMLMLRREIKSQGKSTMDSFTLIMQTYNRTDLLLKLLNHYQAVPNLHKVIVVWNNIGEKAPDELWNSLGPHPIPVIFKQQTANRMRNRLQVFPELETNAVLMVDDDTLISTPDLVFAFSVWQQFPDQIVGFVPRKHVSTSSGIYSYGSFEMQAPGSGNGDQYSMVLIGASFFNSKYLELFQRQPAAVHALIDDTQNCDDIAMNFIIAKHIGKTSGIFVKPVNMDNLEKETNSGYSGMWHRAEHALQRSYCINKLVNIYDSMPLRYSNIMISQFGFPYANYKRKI
inactive: [1] 0.208 | [2] 0.235 | [3] -0.059 | [4] -0.185 | [5] 0.028

ELF2 (UniProt Q15723)
Sequence of UniProt Q15723 (Q15723 whole entry, looked up): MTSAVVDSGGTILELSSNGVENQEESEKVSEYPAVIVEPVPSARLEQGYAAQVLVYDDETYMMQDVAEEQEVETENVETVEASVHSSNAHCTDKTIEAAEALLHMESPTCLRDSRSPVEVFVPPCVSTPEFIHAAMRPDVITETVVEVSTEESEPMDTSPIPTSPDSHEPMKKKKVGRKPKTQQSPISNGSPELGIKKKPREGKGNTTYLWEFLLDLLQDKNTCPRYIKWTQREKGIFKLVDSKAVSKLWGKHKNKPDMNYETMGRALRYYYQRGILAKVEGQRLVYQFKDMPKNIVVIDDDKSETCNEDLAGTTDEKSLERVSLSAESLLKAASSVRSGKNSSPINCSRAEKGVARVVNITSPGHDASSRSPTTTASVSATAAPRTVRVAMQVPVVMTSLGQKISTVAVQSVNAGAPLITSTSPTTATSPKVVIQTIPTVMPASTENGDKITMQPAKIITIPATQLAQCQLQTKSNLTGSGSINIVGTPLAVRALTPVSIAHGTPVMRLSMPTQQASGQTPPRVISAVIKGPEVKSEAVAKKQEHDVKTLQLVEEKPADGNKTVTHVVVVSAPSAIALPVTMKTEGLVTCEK
inactive: [1] -0.162 | [2] -0.074 | [3] 0.044 | [4] -0.005 | [5] 0.013

FIGNL1 (UniProt Q6PIW4)
inactive: [1] -0.033 | [2] 0.01 | [3] 0.028 | [4] 0.051 | [5] 0.085

DST (UniProt Q03001)
inactive: [1] -0.002 | [2] 0.042 | [3] 0.111 | [4] -0.061 | [5] -0.077

FAM118A (UniProt Q9NWS6)
inactive: [1] -0.028 | [2] -0.033 | [3] -0.021 | [4] -0.108 | [5] -0.015

FLAD1 (UniProt Q8NFF5)
inactive: [1] 0.006 | [2] 0.032 | [3] 0.011 | [4] 0.017 | [5] 0.022

ENY2 (UniProt Q9NPA8)
inactive: [1] 0.033 | [2] -0.001 | [3] -0.162 | [4] 0.117 | [5] 0.386

EIF1 (UniProt P41567)
inactive: [1] 0.146 | [2] -0.034 | [3] -0.031 | [4] -0.035 | [5] -0.114

ERAL1 (UniProt O75616)
inactive: [1] -0.048 | [2] 0.033 | [3] 0.007 | [4] 0.009 | [5] 0.075

EDC3 (UniProt Q96F86)
inactive: [1] 0.036 | [2] 0 | [3] 0.028 | [4] 0.031 | [5] 0.008

EDARADD (UniProt Q8WWZ3)
Sequence of UniProt Q8WWZ3 (Q8WWZ3 whole entry, looked up): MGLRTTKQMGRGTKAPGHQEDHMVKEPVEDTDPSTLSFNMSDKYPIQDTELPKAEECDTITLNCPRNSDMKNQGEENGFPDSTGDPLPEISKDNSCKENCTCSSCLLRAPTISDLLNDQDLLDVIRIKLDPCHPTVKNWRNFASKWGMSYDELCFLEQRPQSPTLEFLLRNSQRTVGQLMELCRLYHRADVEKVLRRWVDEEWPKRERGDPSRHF
inactive: [1] 0.074 | [2] -0.088 | [3] -0.032 | [4] -0.037 | [5] 0.064

EEF1AKNMT (UniProt Q8N6R0)
inactive: [1] -0.012 | [2] -0.073 | [3] 0.013 | [4] 0.018 | [5] 0.042

GABPB1 (UniProt Q06547)
inactive: [1] 0.044 | [2] -0.013 | [3] -0.04 | [4] -0.001 | [5] 0.132

FUBP3 (UniProt Q96I24)
inactive: [1] -0.052 | [2] 0.019 | [3] -0.007 | [4] -0.01 | [5] 0.011

EXOC1 (UniProt Q9NV70)
Sequence of UniProt Q9NV70 (Q9NV70 whole entry, looked up): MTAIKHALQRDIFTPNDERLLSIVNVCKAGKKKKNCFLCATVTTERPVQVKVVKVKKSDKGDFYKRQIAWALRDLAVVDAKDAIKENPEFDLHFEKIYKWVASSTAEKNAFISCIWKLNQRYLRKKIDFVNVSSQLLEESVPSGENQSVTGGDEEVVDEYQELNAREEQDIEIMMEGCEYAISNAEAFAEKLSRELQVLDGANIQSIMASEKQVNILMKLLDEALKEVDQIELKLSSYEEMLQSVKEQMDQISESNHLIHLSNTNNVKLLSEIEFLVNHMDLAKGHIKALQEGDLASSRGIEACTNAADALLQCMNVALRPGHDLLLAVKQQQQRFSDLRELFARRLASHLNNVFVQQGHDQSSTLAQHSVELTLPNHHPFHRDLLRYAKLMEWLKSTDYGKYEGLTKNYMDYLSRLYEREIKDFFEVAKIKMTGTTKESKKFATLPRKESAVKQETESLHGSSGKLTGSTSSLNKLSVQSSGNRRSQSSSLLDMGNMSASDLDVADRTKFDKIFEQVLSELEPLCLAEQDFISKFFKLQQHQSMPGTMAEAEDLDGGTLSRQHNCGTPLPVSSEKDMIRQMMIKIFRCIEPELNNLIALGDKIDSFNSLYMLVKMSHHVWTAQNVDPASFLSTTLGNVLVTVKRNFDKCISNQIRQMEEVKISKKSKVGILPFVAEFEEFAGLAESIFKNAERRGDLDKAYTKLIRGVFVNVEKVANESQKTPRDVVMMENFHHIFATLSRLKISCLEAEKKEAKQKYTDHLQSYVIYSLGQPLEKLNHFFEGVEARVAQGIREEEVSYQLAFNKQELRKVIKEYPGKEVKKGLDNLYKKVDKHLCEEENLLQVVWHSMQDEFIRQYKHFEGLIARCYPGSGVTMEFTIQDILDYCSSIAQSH
inactive: [1] -0.011 | [2] 0.032 | [3] 0.013 | [4] 0.02 | [5] 0.068

ERI1 (UniProt Q8IV48)
inactive: [1] 0.071 | [2] -0.061 | [3] -0.022 | [4] -0.015 | [5] 0.056

FAM83D (UniProt Q9H4H8)
inactive: [1] -0.021 | [2] 0.023 | [3] 0.035 | [4] -0.02 | [5] -0.006

ERLIN2 (UniProt O94905)
inactive: [1] 0.009 | [2] -0.007 | [3] 0.016 | [4] -0.126 | [5] 0.143

ETHE1 (UniProt O95571)
inactive: [1] 0.008 | [2] 0.003 | [3] 0.008 | [4] 0.048 | [5] -0.147

FMNL1 isoform 3 (UniProt O95466)
inactive: [1] 0.104 | [2] -0.01 | [3] 0.057 | [4] 0.027 | [5] 0.082

GAPVD1 isoform 6 (UniProt Q14C86)
inactive: [1] -0.013 | [2] 0.002 | [3] 0.002 | [4] -0.011 | [5] 0.063

FYN (UniProt P06241)
inactive: [1] -0.323 | [2] -0.231 | [3] -0.052 | [4] 0.019 | [5] -0.112

FAM83A (UniProt Q86UY5)
inactive: [1] 0.065 | [2] -0.023 | [3] 0.063 | [4] 0.11 | [5] -0.039

DTL (UniProt Q9NZJ0)
inactive: [1] 0.033 | [2] 0.038 | [3] 0.089 | [4] -0.032 | [5] -0.01

FOXJ3 (UniProt Q9UPW0)
inactive: [1] 0.004 | [2] -0.072 | [3] 0.013 | [4] -0.021 | [5] -0.026

ETFRF1 (UniProt Q6IPR1)
inactive: [1] 0.021 | [2] 0.058 | [3] -0.031 | [4] -0.02 | [5] 0.066

FAM53B (UniProt Q14153)
inactive: [1] 0.044 | [2] -0.039 | [3] 0.055 | [4] -0.088 | [5] 0.022

ERLIN1 (UniProt O75477)
inactive: [1] -0.03 | [2] 0.039 | [3] 0.02 | [4] 0.029 | [5] -0.033

G6PD isoform 2 (UniProt P11413)
inactive: [1] 0.023 | [2] -0.002 | [3] 0.011 | [4] 0.053 | [5] 0.075

EMC7 (UniProt Q9NPA0)
inactive: [1] 0.01 | [2] 0.02 | [3] 0.024 | [4] 0.005 | [5] -0.141

FARSA (UniProt Q9Y285)
Sequence of UniProt Q9Y285 (Q9Y285 whole entry, looked up): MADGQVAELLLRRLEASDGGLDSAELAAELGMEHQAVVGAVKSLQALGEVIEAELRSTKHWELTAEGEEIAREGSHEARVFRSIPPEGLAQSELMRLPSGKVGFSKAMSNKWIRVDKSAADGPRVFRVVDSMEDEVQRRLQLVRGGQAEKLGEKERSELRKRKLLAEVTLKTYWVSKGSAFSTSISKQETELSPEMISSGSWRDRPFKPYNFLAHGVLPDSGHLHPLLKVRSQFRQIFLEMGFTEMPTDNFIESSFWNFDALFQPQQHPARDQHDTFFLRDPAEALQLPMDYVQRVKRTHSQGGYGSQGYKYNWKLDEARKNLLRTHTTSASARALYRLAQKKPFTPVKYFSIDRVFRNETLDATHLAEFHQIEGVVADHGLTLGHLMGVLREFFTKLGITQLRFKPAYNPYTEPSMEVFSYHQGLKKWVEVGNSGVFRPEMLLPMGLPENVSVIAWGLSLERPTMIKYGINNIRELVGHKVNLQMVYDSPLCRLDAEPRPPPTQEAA
inactive: [1] 0.028 | [2] 0.171 | [3] -0.003 | [4] -0.028 | [5] -0.009

EIF2B4 isoform 2 (UniProt Q9UI10)
inactive: [1] -0.026 | [2] 0.04 | [3] 0.037 | [4] -0.007 | [5] 0.042

EDC4 (UniProt Q6P2E9)
inactive: [1] -0.026 | [2] 0.005 | [3] 0.027 | [4] 0.008 | [5] 0.011

FYB1 isoform 3 (UniProt O15117)
inactive: [1] 0.011 | [2] 0.039 | [3] 0.095 | [4] 0.008 | [5] 0.051

EP300 (UniProt Q09472)
inactive: [1] -0.048 | [2] -0.013 | [3] 0.025 | [4] 0.005 | [5] -0.016

GEMIN4 (UniProt P57678)
Sequence of UniProt P57678 (P57678 whole entry, looked up): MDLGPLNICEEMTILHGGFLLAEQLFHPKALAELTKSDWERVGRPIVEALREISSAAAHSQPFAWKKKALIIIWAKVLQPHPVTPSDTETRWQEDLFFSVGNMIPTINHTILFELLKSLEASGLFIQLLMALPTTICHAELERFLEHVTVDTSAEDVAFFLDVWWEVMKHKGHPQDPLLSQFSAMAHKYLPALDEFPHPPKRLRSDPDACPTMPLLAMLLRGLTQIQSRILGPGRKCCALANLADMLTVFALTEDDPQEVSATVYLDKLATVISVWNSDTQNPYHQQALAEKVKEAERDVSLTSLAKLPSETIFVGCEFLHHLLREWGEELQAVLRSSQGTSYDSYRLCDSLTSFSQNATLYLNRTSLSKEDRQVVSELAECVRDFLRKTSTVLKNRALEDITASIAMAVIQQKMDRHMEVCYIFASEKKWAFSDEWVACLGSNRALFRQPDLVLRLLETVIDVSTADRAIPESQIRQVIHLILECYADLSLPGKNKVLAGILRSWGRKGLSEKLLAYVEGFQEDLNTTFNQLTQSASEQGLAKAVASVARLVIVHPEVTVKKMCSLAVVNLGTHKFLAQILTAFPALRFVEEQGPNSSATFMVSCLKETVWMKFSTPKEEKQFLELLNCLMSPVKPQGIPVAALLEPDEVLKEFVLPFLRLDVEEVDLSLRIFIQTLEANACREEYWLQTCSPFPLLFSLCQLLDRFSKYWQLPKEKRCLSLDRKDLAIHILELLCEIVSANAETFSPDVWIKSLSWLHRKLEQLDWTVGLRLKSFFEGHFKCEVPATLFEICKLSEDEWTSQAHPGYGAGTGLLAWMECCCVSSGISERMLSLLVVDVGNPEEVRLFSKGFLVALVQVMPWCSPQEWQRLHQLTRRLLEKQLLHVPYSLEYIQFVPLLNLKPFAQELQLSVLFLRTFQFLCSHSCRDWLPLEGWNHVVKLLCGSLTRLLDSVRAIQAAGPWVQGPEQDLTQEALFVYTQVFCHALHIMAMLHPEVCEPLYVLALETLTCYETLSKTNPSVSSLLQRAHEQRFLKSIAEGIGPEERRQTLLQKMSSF
inactive: [1] -0.036 | [2] -0.015 | [3] -0.014 | [4] 0.04 | [5] 0.041

EPN2 (UniProt O95208)
inactive: [1] -0.012 | [2] -0.017 | [3] -0.02 | [4] -0.084 | [5] -0.161

FYCO1 isoform 4 (UniProt Q9BQS8)
inactive: [1] 0.01 | [2] 0.037 | [3] 0.03 | [4] 0.023 | [5] -0.1

DTWD1 (UniProt Q8N5C7)
inactive: [1] -0.003 | [2] 0.075 | [3] -0.004 | [4] 0.039 | [5] 0.095

EXOC2 (UniProt Q96KP1)
inactive: [1] -0.01 | [2] -0.018 | [3] -0.013 | [4] -0.019 | [5] 0.063

ESYT2 (UniProt H7BXI1)
inactive: [1] 0.004 | [2] 0.018 | [3] -0.001 | [4] 0.048 | [5] 0.036
